# From PubChem BioAssay
# In the library only some 2.6% were active in any assay of this set; here they are far more common.
# AmpC nodet inh: Promiscuous and Specific Inhibitors of AmpC Beta-Lactamase (assay without detergent) | P00811 | AmpC nitrocefin hydrolysis, absorbance 480 nm, no detergent | AID 585, 2007 | hit rate 1.8% among 71,000 | Potency, µM (series often up to 28.7 µM), for the others: top-dose activity change, negative = inhibition; further: % of control where 0% means no effect
# Target sequence (P00811 whole entry, looked up): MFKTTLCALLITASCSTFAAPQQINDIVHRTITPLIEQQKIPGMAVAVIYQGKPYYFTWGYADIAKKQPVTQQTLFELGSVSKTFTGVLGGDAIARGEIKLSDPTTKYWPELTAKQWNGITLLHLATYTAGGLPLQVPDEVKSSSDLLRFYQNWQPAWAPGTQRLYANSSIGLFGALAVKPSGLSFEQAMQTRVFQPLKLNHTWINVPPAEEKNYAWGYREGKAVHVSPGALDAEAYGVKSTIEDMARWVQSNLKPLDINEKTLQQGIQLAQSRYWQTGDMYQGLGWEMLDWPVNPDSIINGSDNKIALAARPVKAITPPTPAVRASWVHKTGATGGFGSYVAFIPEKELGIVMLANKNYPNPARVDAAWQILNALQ
#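 Enzyme, pH 7.0 phosphate. Compound titrations were pre-incubated with AmpC for 15 min at room temperature before nitrocefin (stock 800 uM) addition; product formation was recorded at 480 nm every 20 s for 4 min.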
# LT uptake inh: qHTS Assay for Anthrax Lethal Toxin Internalization; Cells, anthrax lethal toxin internalization, FRET ratio (460/530); Potency, µM (titrated, usually from 40 µM), without a hit: at the top dose activity change, negative = inhibition, hits mostly inhibitors; hit rate 0.67% among 70,000; further: on the % scale 0 is the no-effect control and ±100 the full control effect; nearly all actives have a fitted effect of over 50% in size
# SmPrx2 inh: Schistosoma Mansoni Peroxiredoxins (Prx2); Schistosoma mansoni peroxiredoxin 2 (Prx2); S. mansoni Prx2 activity coupled to TGR/GSH (TGR is thioredoxin glutathione reductase), NADPH fluorescence loss, qHTS; Potency, µM; hit rate 0.07% among 65,000
#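 Enzyme mix: 100 uM NADPH, 25 nM TGR, 700 uM GSH, 50 nM Prx2 in 100 mM phosphate pH 7.4, 10 mM EDTA, 0.01% Tween-20. 15 min RT with compound; NADPH/GSH added, H2O2 starts reaction; NADPH fluorescence read 8 min.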
# AmpC inh det: Promiscuous and Specific Inhibitors of AmpC Beta-Lactamase (assay with detergent) | P00811 | purified AmpC, nitrocefin hydrolysis with detergent | Potency, µM (titrated, usually from 28.7 µM), without a hit: at the top dose activity change, negative = inhibition | hit rate 0.09% among 71,000; active means well fitted curve in the direction sought with a large enough effect; inconclusive means small, poorly fitted or top-dose-only effect; further: on the % scale 0 is the no-effect control and ±100 the full control effect
#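 E. coli AmpC (5.3 nM) in 20 mM phosphate pH 7.0 with 0.01% Triton X-100, preincubated 15 min RT with compound; nitrocefin (2 uL of 800 uM stock) hydrolysis followed by 480 nm absorbance every 20 s over 4 min.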
# * hit, by the source's call; ? = inconclusive; nt = no result shown; ! = not active in a repeat; [ ] = remark or other dose. Unless noted, the call rests on the fitted dose curve. Potency means the concentration at half of the fitted maximal effect.
SMILES,AmpC nodet inh,LT uptake inh,SmPrx2 inh,AmpC inh det
COC(=O)N1CCN(C(=O)Cc2ccc(Cl)c(Cl)c2)[C@H](CN2CCCC2)C1,36.2%,?,14.1*!,0.9%
O=C(CSc1nc2ccccc2c(=O)n1CCCC(=O)N1CCCC1)NCc1ccco1,55.6%,?,>57,-2.3%
CC1(C(=O)NCCCNc2ncc(C(F)(F)F)cc2Cl)C=CC2(CCCCC2)N1C(=O)c1ccccc1 (stereo not drawn),7.8%,25.1µM*,nt,11.2%
CCOC(=O)c1cc2c(=O)n(C)c3ccccc3c2s1,-2.5%,2.1%,>57,11.8%
Cc1ccc(N2C(=O)c3ccccc3C2Nc2cccnc2)nc1 (stereo not drawn),3.98µM*[single pt active],-6.6%,>57,10.9%
COCCNS(=O)(=O)c1ccc(C2CNC(=O)C2)cc1 (stereo not drawn),3.98µM*[single pt active],9.8%,>57,12.0%
Cc1noc(C)c1S(=O)(=O)N(CC(=O)NCc1ccc2c(c1)OCO2)c1ccc(C(C)C)cc1,-9.3%,5.01µM*,>57,6.4%
COc1cccc(C2CC(c3cccc(OC)c3)n3nc(N)nc3N2)c1 (stereo not drawn),3.98µM*[single pt active],3.5%,>57,11.9%
CCCCN(CC)CCNC(=O)c1cc2c(=O)n(C)c3ccccc3c2n1C,3.98µM*[single pt active],5.01µM*,>57,10.4%
COC(=O)c1ccc(-c2nc(-c3ccc(Br)o3)no2)cc1,3.98µM*[single pt active],-10.7%,>57,13.9%
CCCN1C(=O)c2cc(C(=O)NC3CCCC3)ccc2C1O (stereo not drawn),3.98µM*[single pt active],-10.4%,>57,12.7%
CC1CCCN(c2nc3c(c(=O)n(C)c(=O)n3C)n2CCSc2nc3ccccc3o2)C1 (stereo not drawn),98.1%,-5.0%,>57,-1.9%
O=C(CC1CCCCC1)N1CCN(c2ccccn2)CC1,16.7%,-2.5%,>57,-2.8%
CCOc1ccc(-n2c(Cc3cc(=O)[nH]c(=O)[nH]3)nnc2SC(C)C)cc1,12.3%,?,>57,24.2%
Cc1cc2c(cc1S(N)(=O)=O)S(=O)(=O)CCC2,-8.5%[12.8 µM],0.9%[3.58 µM],>57,-0.9%[12.8 µM]
CC1(NC(=O)C23CC4CC(CC(C4)C2)C3)CCS(=O)(=O)C1 (stereo not drawn),2.5%,?,>57,0.7%
CCOC(=O)N1CCN(c2c(NCCCOC(C)C)c(=O)c2=O)CC1,3.98µM*[single pt active],-14.3%,>57,7.7%
O=C(Cn1nc(Cc2cccnc2)c2ccccc2c1=O)NCCCN1CCCC1=O,3.6%,-9.3%,>57,7.6%
CCN(CC)c1ccc(NC(=O)C2CCCN(S(=O)(=O)c3cccnc3)C2)c(C)c1 (stereo not drawn),3.98µM*[single pt active],-13.0%,>57,15.6%
O=C1C2CC=CCC2C(=O)N1CC1CCCO1 (stereo not drawn),-10.6%,-12.5%,>57,-1.6%
O=C1C2CC=CCC2C(=O)N1SC(Cl)(Cl)Cl (stereo not drawn),?,3.16µM*,nt,-3.5%
COc1cc(NC2c3ccccc3C(=O)N2c2ccc(C)cn2)cc(OC)c1OC (stereo not drawn),75.8%,5.8%,>57,12.9%
COc1ccc(-c2nc(CS(=O)CC(=O)NCc3cccnc3)c(C)o2)cc1 (stereo not drawn),3.16µM*[single pt active],0.1%,>57,8.9%
CCCc1cc(C(=O)Nc2sc3c(c2C#N)CCC3)no1,3.98µM*[single pt active],?,>57,9.8%
O=C(O)CC(NC(=O)OCc1ccccc1)c1ccccc1 (stereo not drawn),-9.6%,-7.0%,>57,5.2%
SMILES,AmpC nodet inh,LT uptake inh,SmPrx2 inh,AmpC inh det
O=C(O)CCC(=O)N1CCN(c2ccccn2)CC1,?,-8.6%,>57,16.6%
Cc1cc(N2CCOCC2)nc2ccc(NC(=O)C3CCC(C)CC3)cc12 (stereo not drawn),100.3%,-2.1%,>57,-2.2%
CCOC(=O)N1CCN(C(=O)c2sc3nc(-c4ccc(F)cc4)cn3c2C)CC1,118.7%,0.0%,>57,-3.9%
CCCN1C(=O)c2ccc(C(=O)NCc3ccco3)cc2C1=O,6.4%,-6.0%,>57,-0.7%
C[C@@H](C(=O)Nc1ccc2ccccc2c1)[C@H]1C[C@]1(C)[C@H](NC(=O)OCc1ccccc1)c1ccccc1,7.94µM*,?,>57,1.7%
COc1ccc2c(c1)-c1nc(NC(=O)c3ccco3)sc1CC2,44.4%,-22.9%,>57,-3.5%
CCOC(=O)c1cnc2c(C#N)c(C)nn2c1-c1ccccc1,3.98µM*[single pt active],-10.2%,nt,9.5%
O=C(Nc1ccon1)c1ccc(S(=O)(=O)N2CCCCCC2)cc1,-22.6%,-10.0%,>57,1.6%
CCOc1ccc(C2CC(c3ccc(F)cc3)Nc3nc(N)nn32)cc1 (stereo not drawn),36.1%,6.4%,>57,12.5%
CCCCn1cnc2c1c(=O)n(CC(=O)c1cc(C)n(C)c1C)c(=O)n2CC(C)C,130.7%,?,>57,-1.9%
CCOC(=O)N1CCC(Nc2c(NCCN3CCN(Cc4ccccc4)CC3)c(=O)c2=O)CC1,2.7%,-6.9%,>57,-0.3%
O=C(c1ccco1)N1C2C=CC(C2)C1(C(F)(F)F)C(F)(F)F (stereo not drawn),4.8%,-2.3%,>57,-1.8%
COc1ccc(C)cc1NC(=O)c1nnn(CCc2ccccc2)c1N,3.98µM*[single pt active],-4.7%,>57,13.1%
COc1cccc(-c2csc3nnc(SCC(=O)c4ccc(NC(C)=O)cc4)n23)c1,12.2%,-8.2%,>57,-5.9%
N#Cc1c(N)nc2c(c1-c1ccc3c(c1)OCO3)CCCCCC2,7.5%,-24.7%,>57,0.2%
Cn1c(=O)c2cc(S(=O)(=O)NC(C(=O)NCc3cccnc3)c3ccccc3)ccc2n(C)c1=O (stereo not drawn),3.98µM*[single pt active],-6.6%,>57,14.2%
Cc1cc(C(=O)OCC(=O)Nc2cc(C)on2)c2ccccc2n1,-2.7%,-11.6%,>57,-2.2%
O=C(Nc1ccccc1)C1=C(O)CC(c2ccco2)CC1=Nc1ccccc1 (stereo not drawn),7.94µM*,-1.9%,>57,21.0%
CCc1c(C)nc2cc(-c3ccc(OC)c(OC)c3)nn2c1N1CCCC1,132.9%,-19.9%,>57,-3.8%
CCCN1CCN(CCCNC(=O)Cn2nc(-c3ccc(Cl)cc3)ccc2=O)CC1,2.6%,?,>57,-2.3%
COc1ccc2[nH]cc(CCNc3ccnc(-c4ccc(N(C)C)cc4)n3)c2c1,-6.1%,7.94µM*,>57,-3.9%
Cc1c(NC(=O)CSc2nncc3ccccc23)c(=O)n(-c2ccccc2)n1C,2.6%,4.5%,>57,-3.3%
CCc1ccccc1S(=O)(=O)Cc1ccc(C(=O)NC(C)C)o1,13.0%,-11.8%,>57,5.5%
CCc1ccc(C(=O)CSC2=C(C#N)C(c3ccco3)C(C(C)=O)=C(C)N2)cc1 (stereo not drawn),12.6µM*,?,nt,9.7%
CC1CCN(S(=O)(=O)c2ccc3c(c2)oc(=O)n3CC(=O)NCc2ccc3c(c2)OCO3)CC1,3.98µM*,?,>57,4.1%
O=C(NCCN1CCc2ccccc2C1)C1CCN(S(=O)(=O)N2CCC3(CC2)OCCO3)CC1,48.0%,-17.1%,>57,-2.2%
CC(=O)OC1c2ccccc2C(=O)N1Cc1ccccc1Cl (stereo not drawn),3.98µM*[single pt active],-5.2%,>57,9.4%
